Laboratory results as given in PubChem BioAssay.
Activity calls are given as the source filed them. Unless noted, how the calls were made is not given here.

Key:
[1] = HepG2 liver cancer cell viability effects, profiling panel, resazurin fluorescence, 24 h, PK04 Diversity Set (AID 1172); conditions: higher = more signal
[2] = basal S. cerevisiae growth modulation, no modifier, primary screen, OD600, strain BY4716, 24 h, basal condition (AID 1173); conditions: OD600, 24 h, higher = more signal, called active from +8 up or from −8 down
[3] = MM1S myeloma cell viability, profiling panel, resazurin fluorescence, basal, 24 h, PK04 Diversity Set (AID 1174); conditions: higher = more signal, called active from +8 up or from −8 down;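 further: MM1S multiple myeloma cell line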
[4] = molecular target: Dihydroorotate dehydrogenase (quinone), mitochondrial (Plasmodium falciparum (isolate 3D7)) (UniProt Q08210); assay: PfDHODH enzyme inhibitors, primary screen, biochemical, C-terminal His tag, absorbance 600 nm (AID 1175); conditions: DCIP absorbance 600 nm, higher = more signal, called active from +8 up or from −8 down;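 further: recombinant parasite enzyme with a five histidine tag at its C terminus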
Chain of Dihydroorotate dehydrogenase (quinone), mitochondrial (Plasmodium falciparum (isolate 3D7)) (Q08210 whole entry, looked up): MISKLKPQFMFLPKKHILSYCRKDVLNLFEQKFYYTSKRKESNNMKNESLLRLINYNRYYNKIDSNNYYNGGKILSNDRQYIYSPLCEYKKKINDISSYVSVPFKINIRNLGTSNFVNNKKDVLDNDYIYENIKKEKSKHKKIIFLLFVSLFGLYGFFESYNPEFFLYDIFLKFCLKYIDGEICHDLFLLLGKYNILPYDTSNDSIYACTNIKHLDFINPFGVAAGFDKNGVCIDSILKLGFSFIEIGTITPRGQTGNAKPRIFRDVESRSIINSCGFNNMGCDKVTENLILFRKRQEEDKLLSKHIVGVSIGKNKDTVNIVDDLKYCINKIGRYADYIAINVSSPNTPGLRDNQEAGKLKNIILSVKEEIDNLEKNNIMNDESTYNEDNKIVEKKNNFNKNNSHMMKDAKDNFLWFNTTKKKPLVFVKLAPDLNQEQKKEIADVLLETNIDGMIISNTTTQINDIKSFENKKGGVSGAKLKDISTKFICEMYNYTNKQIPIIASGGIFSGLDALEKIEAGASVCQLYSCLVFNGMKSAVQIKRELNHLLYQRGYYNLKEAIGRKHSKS

[5] = P. aeruginosa biofilm formation inhibitors, primary screen, strain PAO1, LB-PBS medium, absorbance 600 nm (AID 1176); conditions: P. aeruginosa PAO1 growth/biofilm, A600, 12 h; higher = more signal
[6] = S. cerevisiae RM11-1a growth modifiers, primary screen, strain RM11-1a, OD600, basal, 24 h (AID 1177); conditions: OD600, 24 h, higher = more signal, called active from +8 up or from −8 down;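 further: cultures grown under basal conditions with no added stressor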
[7] = E. coli acrAB mutant growth effects, primary screen, E. coli filamentation inducers, strain DRC39, OD650, 24 h (AID 1178); conditions: higher = more signal, called active from +8 up or from −8 down;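 further: growth measured as culture turbidity by optical density at 650 nm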
[8] = E. coli acrAB mutant growth effects, primary screen, E. coli filamentation inducers, strain DRC39, OD650, 48 h (AID 1179);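 further: screen aims at cell division blockers that make cells filament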; conditions: E. coli DRC39 delta-acrAB growth, higher = more signal, called active from +8 up or from −8 down
[9] = RPMI8226 myeloma cell viability, profiling panel, resazurin fluorescence, basal, 24 h, PK04 Diversity Set (AID 1180); conditions: higher = more signal;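 further: RPMI8826 multiple myeloma cell line at 5000 cells per well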
[10] = molecular target: E3 ubiquitin-protein ligase XIAP (Homo sapiens) (UniProt P98170); assay: XIAP binders, primary screen, biophysical, small-molecule microarray, fluorescence 635 nm (AID 1181); conditions: small-molecule microarray binding, higher = more signal;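 further: score merges 667 nm emission and signal to noise over triplicate slides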
Chain of E3 ubiquitin-protein ligase XIAP (Homo sapiens) (P98170 whole entry, looked up): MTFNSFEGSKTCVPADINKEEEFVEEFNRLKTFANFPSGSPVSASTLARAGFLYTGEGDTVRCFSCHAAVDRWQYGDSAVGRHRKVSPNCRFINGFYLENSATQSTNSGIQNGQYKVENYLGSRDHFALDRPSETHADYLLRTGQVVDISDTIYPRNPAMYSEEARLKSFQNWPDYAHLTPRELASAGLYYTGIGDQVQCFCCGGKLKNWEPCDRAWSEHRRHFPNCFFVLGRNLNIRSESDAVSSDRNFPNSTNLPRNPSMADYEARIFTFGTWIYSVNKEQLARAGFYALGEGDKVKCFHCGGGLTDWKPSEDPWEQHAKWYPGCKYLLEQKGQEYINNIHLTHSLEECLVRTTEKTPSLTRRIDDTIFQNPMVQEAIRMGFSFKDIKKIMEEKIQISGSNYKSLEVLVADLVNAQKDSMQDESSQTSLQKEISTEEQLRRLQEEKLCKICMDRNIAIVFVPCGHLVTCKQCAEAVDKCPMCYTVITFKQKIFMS

[11] = tested on: XIP peptide (Xip251-270) binding; assay: small-molecule binders of XIP peptide, primary screen, biochemical, small-molecule microarray, fluorescence 635/667 nm, 0.1 µg/mL protein (AID 1182); conditions: fluorescent protein binding, 635 nm, higher = more signal, called active from +8 up or from −8 down
[12] = tested on: XIP peptide (Xip251-270); assay: small-molecule binders of XIP peptide, primary screen, biochemical, small-molecule microarray, fluorescence 635/667 nm, 0.5 µg/mL protein (AID 1183); conditions: small-molecule microarray binding, fluorescence 635 nm; higher = more signal
[13] = Plasmodium falciparum growth inhibition, primary screen, strain 3D7, DAPI fluorescence, 100 nL (AID 1184);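 further: parasites grown inside human red blood cells in medium with human serum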; conditions: P. falciparum 3D7 growth, 3 d, higher = more signal
[14] = molecular target: Homeobox protein Hox-A13 (Mus musculus) (UniProt Q62424); assay: inhibitors of HoxA13-DNA binding, primary screen, biochemical, fluorescence polarization, labeled oligonucleotide (AID 1185); conditions: 15 min, higher = more signal, called active from +8 up or from −8 down
Chain of Homeobox protein Hox-A13 (Mus musculus) (Q62424 whole entry, looked up): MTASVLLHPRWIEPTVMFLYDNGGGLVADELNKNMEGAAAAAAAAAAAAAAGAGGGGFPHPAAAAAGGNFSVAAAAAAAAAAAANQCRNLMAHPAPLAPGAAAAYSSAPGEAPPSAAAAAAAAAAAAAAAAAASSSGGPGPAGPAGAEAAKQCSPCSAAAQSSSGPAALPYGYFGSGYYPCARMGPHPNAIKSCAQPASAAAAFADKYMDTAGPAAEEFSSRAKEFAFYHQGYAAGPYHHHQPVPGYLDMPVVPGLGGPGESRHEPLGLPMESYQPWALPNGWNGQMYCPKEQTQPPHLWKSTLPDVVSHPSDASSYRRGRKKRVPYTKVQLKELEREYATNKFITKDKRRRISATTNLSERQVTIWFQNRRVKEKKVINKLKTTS

[15] = inhibitors of hydroxyurea-induced Chk1 phosphorylation, primary screen, imaging, HeLa, phospho-Chk1 antibody, percent positive cells (AID 1186); conditions: hydroxyurea-induced phospho-Chk1 immunofluorescence imaging, higher = more signal
[16] = inhibitors of hydroxyurea-induced Chk1 phosphorylation, primary screen, imaging, HeLa, phospho-Chk1 nuclear intensity (AID 1187); conditions: hydroxyurea-induced phospho-Chk1 immunofluorescence imaging, higher = more signal

Row | SMILES | z-score [1] | z-score [2] | z-score [3] | composite z-score [4] | z-score [5] | z-score [6] | z-score [7] | z-score [8] | z-score [9] | composite z-score [10] | composite z-score [11] | composite z-score [12] | z-score [13] | z-score [14] | z-score [15] | z-score [16]
1 | CN1C(=O)C2C=CC(C(O)C(c3ccccc3)c3ccccc3)N(Nc3ccccc3)C2C1=O (centres undefined) | -0.562 | -2.21 (inactive) | -0.978 (inactive) | 0.0016 (inactive) | 1.16 (inactive) | -0.238 (inactive) | -1.31 (inactive) | -1.38 (inactive) | -1.2 | 0.21 | 0.0848 (inactive) | 0.68 | 0.608 | -4.01 (inactive) | 0.535 (inactive) | -0.0171 (inactive)
2 | O=C1OCC=C[C@H]2OC34C=CCN(c5ccc(Cl)cc5)C(=O)[C@H]3N(CCCO)C(=O)[C@@H]4[C@@H]12 (some centres undefined) | -0.458 | -0.857 (inactive) | -0.393 (inactive) | -0.486 (inactive) | 0.276 (inactive) | 0.123 (inactive) | 0.958 (inactive) | 0.579 (inactive) | 0.0679 | 0.0593 | 1.92 (inactive) | -0.501 | -1.39 | -2.31 (inactive) | -0.0921 (inactive) | -0.389 (inactive)
3 | [N-]=[N+]=NCc1ccccc1[C@@H]1OC(c2ccc(OCCCO)cc2)=N[C@]1(Cc1ccccc1N=[N+]=[N-])C(N)=O | -0.0426 | -2.11 (inactive) | -0.727 (inactive) | 0.0263 (inactive) | 0.603 (inactive) | 0.604 (inactive) | 0.333 (inactive) | -0.37 (inactive) | -1.2 | 0.0656 | 0.411 (inactive) | 0.785 | -1.63 | -3.75 (inactive) | 0.135 (inactive) | 0.278 (inactive)
4 | COC(=O)[C@@]1(Cc2ccc(OC)cc2)[C@H]2c3cc(C(=O)N(C)C)n(CCSCCO)c3C[C@H]2CN1C(=O)c1ccccc1 | 0.123 | 0.32 (inactive) | -0.415 (inactive) | -0.669 (inactive) | 0.852 (inactive) | -0.459 (inactive) | 0.219 (inactive) | -0.143 (inactive) | -0.409 | -0.0062 | 0.149 (inactive) | 0.504 | -1.48 | -5.09 (inactive) | -0.02 (inactive) | 0.101 (inactive)
5 | COCCOC(=O)N1C(=O)[C@@]2(c3ccccc31)[C@H](C(=O)N1CCCCCCC1)[C@H]1C(=O)O[C@H](c3ccccc3)[C@H](c3ccccc3)N1[C@@H]2c1ccccc1OCCO | -0.415 | 0.406 (inactive) | -0.89 (inactive) | -0.089 (inactive) | 3.81 (inactive) | 1.79 (inactive) | -0.38 (inactive) | 0.0795 (inactive) | -0.201 | 0.496 | 2.16 (inactive) | 0.83 | -2.1 | 3.39 (inactive) | -0.26 (inactive) | -0.299 (inactive)
6 | O=C(NCc1ccccc1)[C@@H]1c2ccccc2C(=O)N(C2CCCCC2)[C@H]1c1ccc(CO)cc1 | -0.178 | 0.0854 (inactive) | -0.765 (inactive) | 0.0557 (inactive) | 0.0993 (inactive) | 0.138 (inactive) | 0.0692 (inactive) | 0.268 (inactive) | -1.7 | 0.117 | 0.81 (inactive) | 0.732 | -0.667 | -2.81 (inactive) | -0.13 (inactive) | -0.296 (inactive)
7 | CC[C@@H]1C=C(C(=O)O)[C@H](c2ccc(C(C)C)cc2)N1S(=O)(=O)c1ccc(C)cc1 | -0.892 | -1.01 (inactive) | -0.725 (inactive) | -0.976 (inactive) | 0.16 (inactive) | -1.27 (inactive) | -0.862 (inactive) | 0.133 (inactive) | -2.23 | 0.198 | 0.719 (inactive) | 0.924 | -0.646 | -5.17 (inactive) | 0.122 (inactive) | -0.118 (inactive)
8 | Cc1ccc(S(=O)(=O)N2CC(C(=O)O)=CCC2c2ccccc2)cc1 (centres undefined) | -1.31 | 0.558 (inactive) | -2.27 (inactive) | 0.154 (inactive) | 0.12 (inactive) | 0.437 (inactive) | -1.28 (inactive) | -1.15 (inactive) | -0.931 | 0.155 | 0.624 (inactive) | 0.268 | -0.863 | -2.63 (inactive) | -0.557 (inactive) | -0.655 (inactive)
9 | C=C(C(=O)CC[C@@H](OC(=O)c1cccnc1)c1ccc(CO)o1)C(C)C | 0.158 | -0.708 (inactive) | 0.285 (inactive) | -0.0661 (inactive) | 0.437 (inactive) | 0.113 (inactive) | -0.391 (inactive) | -0.562 (inactive) | 0.594 | 0.396 | -0.239 (inactive) | 0.249 | -0.188 | -4.55 (inactive) | 0.647 (inactive) | 0.501 (inactive)
10 | Cc1ccc(N2C(=O)c3ccccc3[C@@H](C(=O)NCC(C)C)[C@@H]2c2ccc(CO)cc2)nc1 | -0.324 | 0.0089 (inactive) | 0.439 (inactive) | 0.351 (inactive) | 0.348 (inactive) | -0.746 (inactive) | 0.483 (inactive) | 0.603 (inactive) | 0.68 | -0.148 | 0.184 (inactive) | 0.934 | 0.524 | -0.985 (inactive) | -0.275 (inactive) | -0.387 (inactive)
11 | CO[C@H]1O[C@H](CO)[C@@H](OC(=O)Nc2cccc(F)c2)[C@H](OC(=O)Nc2ccccc2-c2ccccc2)[C@@H]1OC(=O)Nc1ccccc1-c1ccccc1 | -1.71 | 0.664 (inactive) | -2.52 (inactive) | -0.59 (inactive) | 1.39 (inactive) | 2.42 (inactive) | -0.798 (inactive) | 0.689 (inactive) | -1.78 | 0.117 | 1.37 (inactive) | 0.805 | -2.53 | -1.83 (inactive) | -0.164 (inactive) | 0.217 (inactive)
12 | C#C[C@H](O[Si](C#CCCCCCC)(C(C)C)C(C)C)c1ccccc1 | 0.465 | 0.0181 (inactive) | 0.221 (inactive) | -0.719 (inactive) | -0.984 (inactive) | -0.0669 (inactive) | 0.0687 (inactive) | 0.577 (inactive) | 0.783 | 0.0406 | 0.0004 (inactive) | -0.113 | -1.32 | -1.2 (inactive) | -0.0616 (inactive) | -0.0839 (inactive)
13 | Cc1ccc(N2C(=O)c3ccccc3[C@](C)(C(=O)NCCN3CCOCC3)[C@@H]2c2ccc(CO)cc2)nc1 | -0.946 | -0.574 (inactive) | 0.438 (inactive) | 0.255 (inactive) | 0.31 (inactive) | 0.548 (inactive) | -0.0943 (inactive) | -0.126 (inactive) | 0.274 | 0.086 | -0.772 (inactive) | 0.471 | -0.855 | -1.9 (inactive) | -0.217 (inactive) | -0.163 (inactive)
14 | O=C(CS)NCCCCCCNC(=O)[C@H]1C[C@H]2C(=O)N3CCC[C@H]3C(=O)N2[C@H]1c1ccc(O)cc1 | 0.301 | 0.152 (inactive) | -0.868 (inactive) | -0.504 (inactive) | 0.0499 (inactive) | -0.458 (inactive) | -0.144 (inactive) | -0.516 (inactive) | -0.563 | 0.115 | 0.573 (inactive) | 0.646 | -0.38 | -2.8 (inactive) | -0.508 (inactive) | -0.19 (inactive)
15 | O=C1C2C=CC(C(O)c3cccc4ccccc34)N(n3cnnc3)C2C(=O)N1Cc1ccccc1 (centres undefined) | -0.447 | -17.4 (active) | -1.24 (inactive) | -2.08 (inactive) | -0.128 (inactive) | -23.2 (active) | -1.24 (inactive) | -1.14 (inactive) | -1.07 | -0.0421 | -0.0195 (inactive) | -0.633 | -0.206 | -1.86 (inactive) | 0.993 (inactive) | -0.055 (inactive)
16 | O=C1c2ccccc2[C@@]2(Cc3ccccc3N(Cc3ccccc3)C2=O)[C@H](c2ccc(CO)cc2)N1Cc1ccccc1C(F)(F)F | -0.897 | -0.614 (inactive) | -1.28 (inactive) | -4.41 (inactive) | 0.127 (inactive) | 0.349 (inactive) | 0.225 (inactive) | 0.429 (inactive) | -0.59 | -0.148 | 3.2 (inactive) | 0.878 | -0.275 | -2.79 (inactive) | -0.21 (inactive) | -0.154 (inactive)
17 | CN1C(=O)C2C=CC(C(O)c3ccc(Br)cc3)N(Nc3ccccc3)C2C1=O (centres undefined) | 0.0752 | -0.348 (inactive) | -0.26 (inactive) | -0.125 (inactive) | 0.434 (inactive) | 0.732 (inactive) | -0.398 (inactive) | -0.413 (inactive) | 0.296 | -0.0773 | -0.115 (inactive) | 0.0244 | 0.672 | -1.23 (inactive) | 0.247 (inactive) | -0.122 (inactive)
18 | C=CCN1C(=O)[C@@]2(O[C@@H](CCO)[C@H]([Si](C)(C)c3ccc(OC)cc3)[C@H]2C)c2cc(NC(C)=O)ccc21 | -0.865 | -1.47 (inactive) | -1.6 (inactive) | -1.13 (inactive) | -0.188 (inactive) | 1.48 (inactive) | 0.166 (inactive) | 0.121 (inactive) | -1.43 | 0.436 | 0.149 (inactive) | 0.258 | -2.74 | -6.52 (inactive) | -0.0604 (inactive) | 0.348 (inactive)
19 | CCOC(=O)C[C@H]1[C@H](OC(=O)c2ccc(C(=O)c3ccccc3)cc2)[C@@H](NC(=O)c2ccc3ccccc3n2)c2cc(OCCCO)ccc2N1C(=O)c1ccc2ccccc2n1 | 0.44 | -0.0495 (inactive) | 0.433 (inactive) | 0.681 (inactive) | 0.808 (inactive) | 0.081 (inactive) | 0.322 (inactive) | 0.388 (inactive) | 0.416 | -0.0525 | 0.545 (inactive) | 0.613 | -2.55 | -2.61 (inactive) | 0.226 (inactive) | 0.194 (inactive)
